Compound activity as filed in PubChem BioAssay.
Shown are actives, neighbours in structure and some others; about 9% of the full set was active somewhere.
IMPase inh = qHTS Assay for Identifying the Cell-Membrane Permeable IMPase Inhibitors; Inositol monophosphatase 1 (Rattus norvegicus), P97697; CHO-M1 cells, IP1 accumulation, HTRF TR-FRET ratio; inhibition (IP1 accumulation), % at 46.1 µM; 120,000 tested, under 10 active; active = well fitted curve in the direction sought with a large enough effect in the signal ratio, not every such curve was filed as active; inconclusive = small, poorly fitted or top-dose-only effect, or a change in a side signal; inactive = no such curve, though single readings can be large or run the other way; the % refers to the signal ratio;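 note: cells stimulated with carbachol in lithium chloride buffer; plate controls were DMSO basal wells for no effect and reference inhibitor wells for full effect; higher means more IMPase inhibition seen as more IP1 and lower FRET ratio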
Target sequence (P97697 whole entry, looked up): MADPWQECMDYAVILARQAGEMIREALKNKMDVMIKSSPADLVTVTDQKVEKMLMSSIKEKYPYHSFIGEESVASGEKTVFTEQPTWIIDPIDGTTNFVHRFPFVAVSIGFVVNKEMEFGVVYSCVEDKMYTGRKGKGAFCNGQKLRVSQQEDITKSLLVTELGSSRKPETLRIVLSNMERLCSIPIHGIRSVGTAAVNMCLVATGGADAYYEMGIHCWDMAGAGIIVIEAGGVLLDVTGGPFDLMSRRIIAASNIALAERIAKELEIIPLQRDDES
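Cellular IMPase inhibition is scored as a rise in cytosolic IP1, detected by competitive TR-FRET between d2-labelled IP1 and a europium anti-IP1 antibody. M1-expressing CHO cells were stimulated with carbachol for 30 min at 37C, with lithium (50 mM LiCl) present in the buffer.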
ALDH1A1 block = qHTS Assay for Inhibitors of Aldehyde Dehydrogenase 1 (ALDH1A1); Aldehyde dehydrogenase 1A1 (Homo sapiens), P00352; Purified ALDH1A1, NADH fluorescence, propionaldehyde substrate; Potency, µM (titrated, usually from 75.3 µM), inactives show at the top dose activity, negative = inhibition, most hits filed as inhibitors; actives 7.3% (n = 220,000);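 note: potency is the fitted concentration of half-maximal effect; plate controls were no enzyme wells and a reference inhibitor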
HPGD block = qHTS Assay for Inhibitors of HPGD (15-Hydroxyprostaglandin Dehydrogenase); 15-hydroxyprostaglandin dehydrogenase [NAD(+)] (Homo sapiens), P15428; purified HPGD, NADH fluorescence kinetic, PGE2 substrate; Potency, µM, for the others: top-dose activity change, negative = inhibition, most hits filed as inhibitors; actives 4.3% (n = 150,000); note: potency is the fitted concentration of half-maximal effect
Target sequence (P15428 whole entry, looked up): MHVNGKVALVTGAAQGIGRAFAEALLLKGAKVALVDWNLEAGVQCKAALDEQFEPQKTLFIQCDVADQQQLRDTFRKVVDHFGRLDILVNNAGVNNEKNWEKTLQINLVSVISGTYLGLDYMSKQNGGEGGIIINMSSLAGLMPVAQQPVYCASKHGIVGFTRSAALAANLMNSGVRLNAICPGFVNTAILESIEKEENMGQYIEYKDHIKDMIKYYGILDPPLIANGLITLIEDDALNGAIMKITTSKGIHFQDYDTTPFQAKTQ
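NADH formation kinetics: reaction with 30 uM PGE2 and 1 mM NAD+ (final), 20 nM enzyme, Tris-HCl pH 8 with Tween 20, after 15 min compound preincubation at room temperature. Fluorescence change, last versus first of five reads.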
Numbers without * were called inactive; u = inconclusive; x = no result shown; [ ] = another dose, or the depositor's remark. Unless noted, calls come from the whole dose curve; as a rule, active = well fitted inhibition curve with a large enough effect (not every such curve was filed as active); inconclusive = small, poorly fitted or top-dose-only effect, or another doubt; inactive = no such curve, though single readings can be large or run the other way. Unless noted, % is set by controls: 0 for no effect and ±100 for the full control effect.

SMILES	IMPase inh	ALDH1A1 block	HPGD block
COc1ccccc1C1C([N+](=O)[O-])=CC([N+](=O)[O-])=CN1C (stereo unspecified)	x	13µM*	-10%
CCSC(=Nc1ccccc1)C1=C(O)COC1=O	-4	-2%	-5%
CC(C)OC(=O)c1ccc(NC(=O)CSc2nc(-c3cccs3)cc(C(F)(F)F)n2)cc1	0	x	x
O=C(CSc1nc2ccccc2[nH]1)N1CCN(C(=O)c2ccco2)CC1	x	u	-5%
Cc1ccc(Nc2nc(-c3sc(NC(=O)c4ccc([N+](=O)[O-])cc4)nc3C)cs2)cc1	1	u	-12%
CC1(C)CC(=O)C(C=NCCN2CCN(C(=O)c3ccccc3)CC2)=C(O)C1	1	-38%	-10%
O=C(c1ccc(COc2c(F)c(F)c(F)c(F)c2F)o1)N1CCN(Cc2ccc3c(c2)OCO3)CC1	-5	u	-20%
COc1ccc2c(c1)OC/C(=C\c1ccc(OC)c(O)c1)C2=O	x	5.6µM*	11µM*
CNC(=S)NN(c1ccccc1)c1ccccc1	5	10%	-7%
Cn1cccc1Cc1nnc(SCC(=O)N2CCCCCC2)n1CCc1ccccc1	0	25µM*	-9%
CCOc1ccc(CC(=O)NNC(=S)Nc2ccc(OC)c(OC)c2)cc1	x	1%	x
O=C(Nc1ccc2c(c1)OCCO2)C1CCN(C(=O)c2ccc([N+](=O)[O-])cc2)CC1	x	-6%	x
CC(=O)Nc1cccc(C(=O)N/N=C/c2ccc(F)cc2)c1	x	4%	-15%
CC(=O)N(Cc1cccs1)Cc1cc2cc(C)c(C)cc2nc1Cl	x	-7%	x
CC(C)OC(=O)c1nn2c(C(F)(F)F)cc(-c3ccc(Br)o3)nc2c1Br	6	18µM*	x
Cc1cc(S(=O)(=O)N2CCCC2)c(C)s1	-2	7.9µM*	x
Cc1ccc(C(=O)Nc2ccc3c(c2)OCO3)cc1	-4	-15%	-6%
O=C(Nc1ccc(CN2CCCCC2)cc1)c1ccc2c(c1)OCO2	9	-1%	28µM*
C=CCn1c(Cc2cccs2)nnc1SCC(=O)Nc1cc(OC)cc(OC)c1	0	3%	-2%
O=C(CSc1nnc(-c2ccccc2O)o1)N1CCc2ccccc2C1	9	22µM*	-27%
CCOC(=O)C1C(=O)C=C(c2cccs2)CC1c1ccccc1 (stereo unspecified)	3	u	-20%
O=C(O)CCCC(=O)Nc1ccc(N2CCCC2)cc1	u	2%	-1%
O=C(O)c1ccccc1C(=O)NCc1ccc(F)cc1	-4	10%	-8%
CCCS(=O)(=O)N1CCN=C1SCc1cccc2ccccc12	x	-44%	x
CC1(C)OC(c2ccccc2)=C/C(=C/C=C2C(=O)c3ccccc3C2=O)O1	x	-15%	x
SMILES	IMPase inh	ALDH1A1 block	HPGD block
O=C1CSc2nc3ccccc3n21	-2	u	u
C[C@]12CCC(=O)C=C1CCC1C3CC[C@](O)(C(=O)CO)[C@@]3(C)CC3OC312 (stereo partly specified)	x	u	-8%
Cc1cccc(Cn2c(Sc3nc(C)cs3)nc3c2c(=O)[nH]c(=O)n3C)c1	1	-9%	-3%
O=C(/C=C/c1ccc(F)cc1)Nc1ccc2[nH]c(=O)[nH]c2c1	x	13%	x
COC(=O)c1cc(C)sc1NC(=S)N1CCN(CCc2ccccc2)CC1	x	14µM*	x
O=c1c2nnn(Cc3ccc(Cl)cc3)c2ncn1Cc1ccc(F)cc1	4	-2%	28µM*
CN(C)CCNC(=O)Nc1ccc(F)cc1F	x	13%	x
CCc1ccc(OCc2nc(-c3ccccn3)no2)c(Br)c1	-3[1.84 µM]	0%	28µM*
Cc1ccc(C)c(Nc2nnc(-n3nc(C)cc3C)c3ccccc23)c1	7	x	x
COc1ccccc1C(=O)Nc1ccc(S(=O)(=O)N2CCc3ccccc32)cc1	2	u	-20%
CC1CCCN(c2ccc(C(=O)NCc3ccc4c(c3)OCO4)cc2[N+](=O)[O-])C1 (stereo unspecified)	3	u	u
CNC(=O)c1cc(NC(=O)CCn2nc(-c3ccccc3)c3ccccc3c2=O)ccc1OC	x	1%	x
COC(=O)c1ccc(N2C(=O)C3CC(C)=C(C)CC3C2=O)cc1 (stereo unspecified)	x	5%	x
Cc1cccc(C(=O)N2CCN(c3ncnc4c3cnn4-c3ccccc3)CC2)c1	12	10µM*	-4%
COc1ccc(C(=O)NC(=S)N2CCCCC2)cc1	-2	16µM*	18µM*
C=CCn1c(=S)[nH]c2sc3c(c2c1=O)CCC3	-11	11µM*	32µM*
CCN(CC)C(=O)NC1CCCCCCC1	x	11%	x
COc1ccc(C(=O)Nc2ccc3c4c(cccc24)CC3)cc1	2	-6%	-20%
O=C1OC(c2cccc([N+](=O)[O-])c2)C2(CCCC2)C(=O)C12CCCCC2 (stereo unspecified)	8	-5%	-17%
Cc1ccc(-c2nc3ccccc3c(=O)n2Cc2ccccc2)cc1	x	16µM*	-3%
CO/N=C/C1C(=O)NN=C1c1ccccc1 (stereo unspecified)	x	2%	x
COC(=O)c1cc(OC)c(OC)cc1NC(=S)Nc1cccc(Cl)c1	2	u	-16%
CCCC(C)C(=O)Nc1ccc(S(N)(=O)=O)cc1 (stereo unspecified)	x	-1%	x
CCOC(=O)CN1C(=O)N[C@H](c2ccc(Br)cc2)C(C(C)=O)=C1C	x	14µM*	-23%
Cc1cccc(N2C(=O)C3C4CC(=O)C(c5ccccc54)C3C2=O)c1C (stereo unspecified)	x	-4%	x
SMILES	IMPase inh	ALDH1A1 block	HPGD block
Cc1ccc(OCC(=O)N2CCCCC2)c(Br)c1	-14	-1%	16µM*
CCOC(=O)CS(=O)(=O)c1nc(-c2ccc(F)cc2)cc(C(F)(F)F)n1	43	u	u
CC(=O)NNc1nc2ccccc2s1	-3	4%	-13%
NC1=C([N+](=O)[O-])C(c2ccc(F)cc2)C2=C(CCCC2=O)O1 (stereo unspecified)	x	-1%	-30%
COc1ccc(N(CCCN2C(=O)c3cccc4cccc(c34)C2=O)C(=O)c2cccc(OC)c2)cc1	5	8.9µM*	-11%
CN[C@H]1[C@@H](O)[C@@H](NC)[C@@H]2O[C@@]3(O)C(=O)C[C@@H](C)O[C@H]3O[C@H]2[C@H]1O	-3[20.6 µM]	-3%[20.9 µM]	-2%
C/C(=C\c1ccccc1)CN1CCN(Cc2ccc(C)o2)C(CCO)C1 (stereo unspecified)	x	15%	x
CCOC(=O)C1CCC(CNCc2ccccc2C)CC1 (stereo unspecified)	x	0%	x
CC(=O)N[C@@H](C)C(=O)OC(C)C(=O)Nc1cccc([N+](=O)[O-])c1 (stereo partly specified)	x	-4%	x
Cc1cc(C)n(CC(O)COc2c(C)cccc2C)n1 (stereo unspecified)	x	8%	x
S=C(NCCc1ccccc1)N1CCN(C23CC4CC(CC(C4)C2)C3)CC1	x	-8%	x
